In PubChem BioAssay AID493191 (Broad Institute, 2011):
In all, about 1,300 compounds went through this assay and about 330 (25%) were called active. The rule behind the calls is not given here. A selection follows. Results with a measured potency or affinity are listed apart.

Test: growth inhibition of MALME3 cells – cell-based, CellTiter-Glo, cherry-picked, orthogonal assay for MITF inhibitor project, dose response (AID 493191)
Settings: MALME3 melanoma viability, CellTiter-Glo luminescence, 24 h; series mostly up to 35 µM

SMILES	outcome
CCCCCCN1C=CC(=C2C(=O)c3ccccc3C2=O)C=C1	inactive
CC1CCN(Cc2nc(-c3ccc(Cl)cc3)no2)CC1	inactive
CC1CC(C)C[N+](=C2C=C(N3CCCC3)CC(C)(C)C2)C1 (stereo not drawn)	inactive
Cc1ccc(C(=O)C[n+]2cc(-c3ccc(C)cc3)n3c2CCCCC3)cc1	inactive
Cc1ccc(C(=O)NC2=NCCS2)cc1Cl	inactive
C=CC[n+]1c(-c2ccc(C)cc2)csc1Nc1ccc(NC(C)=O)cc1	inactive
CCOc1ccc2nc(NC(=O)Cc3cccs3)sc2c1	inactive
CC(C)(CO)NC(=O)c1ccc2nc(Cc3cccc(Cl)c3)oc2c1	inactive
Cc1nn(C)cc1/C=C/C(=O)c1cccs1	inactive
CCOc1ccc(-n2c(-c3ccc(Br)cc3)c[n+]3c2CCCCC3)cc1	inactive
O=C1c2ccccc2C(=O)N1CCSc1ccccc1	inactive
COc1cc(OC)cc(C(=O)Nc2ccc3c(c2)OCCO3)c1	inactive
COc1cccc(NC(=O)Nc2cccc(C(=O)O)c2)c1	inactive
CCN(C(=O)c1ccco1)c1nc(-c2ccc(OC)cc2)cs1	inactive
COc1cc2c(cc1O)C(SC)=NC(C)(C)C2	inactive
CC(C)c1ccc(/C=N/Nc2ccc(C(=O)O)cc2)cc1	inactive
CCN1c2ccccc2NC2C1C(C(C)=O)C(=O)N2c1ccc(Cl)cc1 (stereo not drawn)	inactive
Cc1nc(NCCOc2ccccc2)sc1C(=O)Nc1ccccc1	inactive
CCOC(=O)c1sc(-c2ccccc2)cc1N	inactive
CCOC(=O)c1c(C)[nH]c(C)c1C(=O)COC(=O)c1ccc([N+](=O)[O-])s1	inactive
COc1ccc(C)cc1Nc1nc(N)c2cc(OC)c(OC)cc2n1	inactive
CC(C)CC(=O)NC(c1cccs1)c1ccc2cccnc2c1O (stereo not drawn)	inactive
N/C(=N\OC(=O)c1ccncc1)c1cccc([N+](=O)[O-])c1	inactive
Cc1c(C#N)c(NC(=O)CCl)n(Cc2ccccc2)c1C	inactive

SMILES	outcome
Fc1cccc(Cl)c1CSc1nnc(-c2ccncc2)o1	inactive
Cc1ccc(OCC(=O)Nc2ccccc2F)cc1	inactive
CC(=O)N/C(N)=N/c1nc(=O)c2ccccc2s1	inactive
NC(=O)c1c(NC(=O)c2cccnc2)sc2c1CCCCC2	inactive
CCOc1ccc(N/C=C/C(=O)c2ccc(OC)c(OC)c2)cc1	inactive
OCCNc1c2ccccc2nc2ccccc12	inactive
Clc1ccc(-c2noc(CN3CCOCC3)n2)cc1	inactive
NNC(=O)Cn1c(SCc2ccccc2)nc2ccccc21	inactive
COc1ccc(N/C=C\C(=O)c2ccc3ccccc3c2)cc1	inactive
O=C(Nc1ccc([N+](=O)[O-])cc1)c1ccccc1	inactive
COc1ccc(-c2csc(Nc3ccccn3)n2)cc1OC	inactive
Cc1ccccc1NCc1nc2ccccc2n1C	inactive
O=C(c1cc2ccccc2oc1=O)N1CCN(c2ncccn2)CC1	inactive
N#C/C(=C\c1ccc(OCc2ccc(C(=O)O)cc2)cc1)C(=O)N1CCOCC1	inactive
CCN1CCN(c2ccc(Nc3ccnc4ccccc34)cc2)CC1	inactive
N#Cc1nc(/C=C/c2ccccc2)oc1NCCCN1CCOCC1	inactive
CCn1c(C)cc(C(=O)CN2C(=O)c3ccccc3S2(=O)=O)c1C	inactive
Cc1ccc(SCc2cn3cc(Cl)ccc3n2)cc1	inactive
Cc1ccc(-c2c[n+](Cc3cccc(Cl)c3)c3n2CCC3)cc1	inactive
CCN(CC(=O)Nc1ccc2c(c1)OCCO2)C(=O)c1ccc([N+](=O)[O-])s1	inactive
CC(OC(=O)c1ccc([N+](=O)[O-])s1)C(=O)NC1CCCCC1C (stereo not drawn)	inactive
O=[N+]([O-])c1ccc(/C=N/n2c(CO)nc3ccccc32)s1	inactive
Nc1nc2ccccc2n1/N=C/c1ccc(-c2ccccc2)o1	inactive
CCOC(=O)Cn1c(=NC(=O)c2ccc([N+](=O)[O-])s2)sc2ccccc21	inactive

SMILES	outcome
C=CCn1c(C)cc(C(=O)CN2C(=O)c3ccccc3S2(=O)=O)c1C	inactive
Cn1c(/C=C/c2cccc([N+](=O)[O-])c2)c([N+](=O)[O-])c(=O)n(C)c1=O	inactive
Nc1ccc(-c2cc3ccccc3c(=O)o2)cc1	inactive
Cn1c(COc2ccccc2Br)nc2ccccc21	inactive
O=C(CN1CCCCC1)Nc1scc2c1c(=O)oc1ccccc12	inactive
CCc1ccc(-c2cc(C(=O)Nn3cnnc3)c3ccccc3n2)cc1	inactive
Cc1cn(CCC(=O)Nc2ccccc2N2CCOCC2)c2ccccc12	inactive
O=C(Nc1ccccc1N1CCOCC1)c1ccc([N+](=O)[O-])o1	inactive
FC(F)(F)Oc1ccc(-c2cn3cccnc3n2)cc1	inactive
CCN(CCO)c1ccc(N=Nc2cc(C)[nH]n2)cc1	inactive
COc1cc(/C=C/C(=O)c2ccc3c(c2)OCCO3)cc(Br)c1OCC(=O)N(C)C	inactive
COCc1cc(C)nc2sc(C(=O)Nc3ccc(OC)cc3)c(N)c12	inactive
Cc1ccccc1-c1nc(CN2CCC(C(=O)NCCCN3CCCC(C)C3)CC2)c(C)o1 (stereo not drawn)	inactive
Cc1cc(C)c2nc(N3CCC(C(=O)NCCCN4CC(C)CC(C)C4)CC3)sc2c1 (stereo not drawn)	inactive
COc1cc(-c2nnc(-c3ccco3)o2)ccc1OCc1ccccc1	inactive
COc1ccc(-c2nc3n(c2C)Cc2ccccc2-3)cc1	inactive
COc1ccc(-c2nc(-c3ccccc3OC)no2)cc1OC	inactive
Cn1nnnc1Sc1ncnc2scc(-c3ccc[nH]3)c12	inactive
S=c1[nH]nc(-c2ccco2)n1/N=C/C(Cl)=C/c1ccccc1	inactive
Oc1cc(NCc2cccnc2)ccc1-c1nc2ccccc2o1	inactive
Cc1ccc2nc(-c3cccnc3)oc2c1	inactive
O=C(Nc1ccc(-c2nc3ncccc3o2)cc1)c1ccc([N+](=O)[O-])o1	inactive
O=C(Nc1ccccc1Cl)c1cc(=O)c2ccccc2o1	inactive
CC(=NNC(=S)N1CCN(c2ccccn2)CC1)c1nccs1	inactive

SMILES	outcome
Oc1c(Cl)cc(Cl)cc1/C=N/Nc1ncc(Br)cn1	inactive
CC(C)(C)C1CCC(OC(=O)CN2CCCCC2)CC1 (stereo not drawn)	inactive
Cc1ccc(NC(=O)Nc2ccccc2)nc1	inactive
COc1cc(C2C(C#N)=C(N)Oc3cc(N(C)C)ccc32)cc2c1OCO2 (stereo not drawn)	inactive
Cc1ccc(/C=c2/sc3n(c2=O)CCCN=3)o1	inactive
O=C(Cn1cc(/C=C\[N+](=O)[O-])c2ccccc21)Nc1ccccc1	inactive
Cc1cc(/C=C2\Sc3ccccc3N2C)cc(C)[n+]1CC1CCCO1 (stereo not drawn)	inactive
O=C(O)c1cccc(COc2ccccc2Cl)c1	inactive
COc1cc(C(=O)N/N=C(\c2ccccc2)c2ccccn2)cc(OC)c1OC	inactive
Cc1ccc2c(c1)COc1c3ccc(C(=O)O)cc3nn1-2	inactive
COc1cc(/C=N/NS(=O)(=O)c2ccc3ccccc3c2)ccc1OCc1ccc(C(=O)O)cc1	inactive
COc1cc(/C=N/NS(=O)(=O)c2ccc(C)cc2)ccc1OCc1cccc(C(=O)O)c1	inactive
CCOc1cc(/C=N/Nc2cccc(C(=O)O)c2)ccc1OC(=O)c1ccccc1	inactive
CCOc1cc(/C=C2/NC(=S)NC2=O)ccc1OCc1ccc([N+](=O)[O-])cc1	inactive
Cc1cc(/C(N)=N/OC(=O)c2ccc(Cl)cc2)no1	inactive
CCCCN=C(C)c1c(O)c2ccccc2oc1=O	inactive
CC(C)(C)c1ccc(/C=N/Nc2ccc(C(=O)O)cc2)cc1	inactive
Cc1ccc(/C=N/Nc2ccc(C(=O)O)cc2)s1	inactive
Cc1csc(NC(=O)Cc2c(F)cccc2Cl)n1	inactive
Cc1cc(C)n(CCC(=O)N/N=C/c2c(O)ccc3ccccc23)n1	inactive
Cc1ccc(-n2[nH]c(=O)c(-c3ccccn3)c2C)cc1	inactive
Cc1cccc(N(O)C(=O)Nc2cccc(Cl)c2)c1	inactive
Cn1c(COc2ccccc2)nc2ccccc21	inactive
COc1ccc(NCc2nc3ccccc3n2C)cc1	inactive

SMILES	outcome
CCOC(=O)/C=c1\s/c(=C\c2ccc3cc(OC)ccc3c2)c(=O)n1CC(=O)NCC1CCCO1 (stereo not drawn)	inactive
O=C(COC(=O)CCN1C(=O)/C(=C\C=C\c2ccccc2)SC1=S)Nc1cc(F)ccc1F	inactive
N=c1n(CC(=O)c2ccc(Br)cc2)c2ccccc2n1Cc1ccccc1	inactive
O=C(Nc1ccccn1)c1ccc(Br)s1	inactive
O=C(CCl)N1c2ccccc2SCC1c1ccccc1 (stereo not drawn)	inactive
COc1ccc(COC(=O)c2n[nH]c3ccccc23)cc1F	inactive
CC(=O)N(\C=C/C=C/C=C1\Sc2ccccc2C1=O)c1ccccc1	inactive
CCSc1nc2c(cnn2-c2ccccc2)c(=O)n1N	inactive
Nc1c(-c2ccc(Cl)cc2)nnn1-c1ccccc1	inactive
COc1cc2c(cc1OC)C(SC)=NC1(CCCC1)C2	inactive
CN(C)c1ccc(/C=C(\C#N)c2ccccn2)cc1	inactive
N=c1n(CC(=O)c2ccc([N+](=O)[O-])cc2)c2ccccc2n1Cc1ccccc1Cl	inactive
Cc1ccccc1C(=O)O/N=C(\N)c1ccc([N+](=O)[O-])cc1	inactive
Cc1ccccc1Cn1c(=N)n(CC(=O)c2ccc([N+](=O)[O-])cc2)c2ccccc21	inactive
O=C(/C=C/NNC(=O)c1ccccc1)c1ccc([N+](=O)[O-])cc1	inactive
O=C(C[n+]1cccc2ccccc21)c1ccc([N+](=O)[O-])cc1	inactive
CCN1CCN(/C=N/c2nc3c(s2)CCCC3)CC1	inactive
CC(Oc1cccc(Br)c1)C(=O)NNC(=O)c1ccccn1 (stereo not drawn)	inactive
Cc1cnn(C(=S)NCCc2ccccc2)c1	inactive
O=C(Cn1cnc2c(oc3ccccc32)c1=O)c1ccccc1	inactive
CCCCOC(=O)c1[nH]c(C)c(C(=O)OC)c1C	inactive
CCOC(=O)c1c(NC(C)=O)sc2c(OCC(O)CNC(C)(C)C)c(Br)ccc12 (stereo not drawn)	inactive
